The OligoGym collection

What follows are sequences tested against TCEAL1 (assay: pooled miR-30 sensor sort-seq; sequence = guide strand). Details: shRNA.
Further: reference of the scale not given here.

| Sequence | sensor-assay potency score (higher = more potent) |
| --- | --- |
| TTACTCTTTTCATCTCTTCTAG | -0.0336 |
| TTTTCATCTCTTCTAGCTCATC | -1.39 |
| ATCAGTTTGTTTCTTACTCTTT | -0.801 |
| TTATGTTTTCCTACTCCACAAG | -1.15 |
| TTCTAGCTCATCTGCTGCCTGT | -0.542 |
| ATTATCATCAGTTTGTTTCTTA | 0.834 |
| TCATCTCTTCTAGCTCATCTGC | -1.12 |
| AAAGCTTCCTTCTTCAAGCTTA | 0.373 |
| TAAATTGCGGGCGAGAACGAGC | -1.13 |
| TTTGTTTCTTACTCTTTTCATC | -1.09 |
| TTCGGGAGAGTGCTCCACCGGA | -1.49 |
| TGTATCATCTCCTCATTGCTTA | 0.297 |

Each sequence was assayed against TCEANC2 in the same assay as above. Details: shRNA.

| Sequence | sensor-assay potency score (higher = more potent) |
| --- | --- |
| TACAACCACAACTCTCTTCAGA | -0.694 |
| TTCTACAACCACAACTCTCTTC | -0.1 |
| TAGAAGGTCTATTTGAATGTTT | -0.0592 |
| TTTCTGAGCATTTTTCCTCAAC | -1.1 |
| TTTTCTTCTTTAATTCTTGTAA | -0.255 |
